Rows were chosen to be rich in hits. Some 3% of all compounds tested hit in one or more screens of this group.
PAFAH1B3 inh – PAFAH1B3 enzyme inhibitors, primary screen, biochemical, fluorescence polarization, human; Platelet-activating factor acetylhydrolase IB subunit alpha1 (Homo sapiens), Q15102; inhibition, % at 3.39 µM; recombinant PAFAH1B3, FP-rhodamine probe; hit rate 0.28% among 340,000;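 active = inhibition above the screen-wide average of all tested compounds plus 3 SD, cut at about 25% in these data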
Target sequence (Q15102 whole entry, looked up): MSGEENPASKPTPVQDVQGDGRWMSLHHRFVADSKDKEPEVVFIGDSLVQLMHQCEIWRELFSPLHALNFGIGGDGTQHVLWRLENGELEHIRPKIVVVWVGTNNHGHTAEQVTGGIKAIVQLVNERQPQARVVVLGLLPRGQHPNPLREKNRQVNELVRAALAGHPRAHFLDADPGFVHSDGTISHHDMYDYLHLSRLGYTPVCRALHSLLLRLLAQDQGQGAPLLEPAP
DAGLB inhibitor – DAGLB lipase inhibitors, primary screen, biochemical, fluorescence, HTS; HEK293T DAGLB membrane lysate, EnzChek fluorogenic substrate; Diacylglycerol lipase-beta (Homo sapiens), Q8NCG7; inhibition, % at 5.17 µM; AID 504411, 2011; hit rate 0.059% among 340,000; in the data active = inhibition above about 34%
ATG4B inhibitor – ATG4B protease inhibitors, primary screen, biochemical, fluorescence, uHTS; Cysteine protease ATG4B (Homo sapiens), Q9Y4P1; ATG4B cleavage of LC3-PLA2, NBD-HPC fluorescence, 1 h; inhibition, % at 8.33 µM; hit rate 0.51% among 340,000; in the data active = inhibition above about 40%
Target sequence (Q9Y4P1 whole entry, looked up): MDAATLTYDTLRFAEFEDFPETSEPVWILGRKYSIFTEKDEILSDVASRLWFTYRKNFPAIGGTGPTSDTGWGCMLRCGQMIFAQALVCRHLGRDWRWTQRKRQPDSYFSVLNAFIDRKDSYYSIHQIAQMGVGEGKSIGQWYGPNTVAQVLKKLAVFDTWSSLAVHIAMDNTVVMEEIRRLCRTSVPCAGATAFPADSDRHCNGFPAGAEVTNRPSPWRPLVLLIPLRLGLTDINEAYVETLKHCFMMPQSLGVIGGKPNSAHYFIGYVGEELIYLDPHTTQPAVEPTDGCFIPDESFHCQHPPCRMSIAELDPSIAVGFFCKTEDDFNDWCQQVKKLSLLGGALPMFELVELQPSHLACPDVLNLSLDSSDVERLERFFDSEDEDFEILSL
PAFAH2 FP inh – PAFAH2 enzyme inhibitors, primary screen, biochemical, fluorescence polarization, human; Platelet-activating factor acetylhydrolase 2, cytoplasmic (Homo sapiens), Q99487; inhibition, % at 3.39 µM; recombinant PAFAH2, FP-rhodamine activity probe; hit rate 0.99% among 340,000;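 active = inhibition above the mean over all tested compounds plus 3 SD, cut at about 30% in these data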;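 note: inhibitors block probe labeling of enzyme so polarization drops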
pPAFAH FP inh – pPAFAH enzyme inhibitors, primary screen, biochemical, fluorescence polarization, human. Platelet-activating factor acetylhydrolase (Homo sapiens), Q13093. recombinant pPAFAH, FP-rhodamine probe fluorescence polarization. inhibition, % at 3.39 µM. hit rate 1.5% among 330,000. AID 463082, 2010;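 active = inhibition above the mean inhibition across the screen plus 3 SD, cut at about 25% in these data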;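 note: inhibitors block binding of the rhodamine activity-based probe so polarization drops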
PAFAH1B2 inh – PAFAH1B2 enzyme inhibitors, primary screen, biochemical, fluorescence polarization, human; Platelet-activating factor acetylhydrolase IB subunit alpha2 (Homo sapiens), P68402; recombinant PAFAH1B2, FP-rhodamine activity probe; inhibition, % at 3.39 µM; hit rate 1.2% among 340,000; AID 492953, 2010;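 active = inhibition above the mean of all tested compounds plus 3 SD, cut at about 24% in these data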
A number is an active result; – = inactive; · = not tested or not shown.

SMILES	PAFAH1B3 inh	DAGLB inhibitor	ATG4B inhibitor	PAFAH2 FP inh	pPAFAH FP inh	PAFAH1B2 inh
O=C(c1ccccc1)N1N=C(c2ccccc2O)CC1c1ccccc1 (stereo not drawn)	–	–	–	–	–	–
CC1(C)C(=O)Nc2ccccc2N1C(=O)COC(=O)Cc1ccc(Cl)c(Cl)c1	–	–	–	–	–	28
Nc1cccc2c(O)cccc12	34.9	–	–	44.3	–	–
O=C1CSC(c2ccccc2O)N1Cc1ccccc1 (stereo not drawn)	–	–	–	–	–	25
Cc1ccc(-c2nc(CSCC(=O)N3CCN(c4ccccn4)CC3)c(C)o2)cc1	–	–	–	–	–	25
COc1ccc2ccccc2c1C(O)c1nccn1C (stereo not drawn)	39	–	–	45	–	32
Cc1cccc(C)c1NC(=O)CNC(=O)C(C)N1CCN(c2cccc(Cl)c2)CC1 (stereo not drawn)	–	–	–	–	–	–
Cc1ccc(CCNC(=O)C2CCCN(S(=O)(=O)c3c(C)nn(C)c3C)C2)cc1 (stereo not drawn)	–	–	–	–	–	29
COC1=C/C(=C/c2c(N)n3nc(-c4ccc(C)cc4)sc3nc2=O)C=CC1=O	–	–	–	–	·	27.5
O=C(COC(=O)c1ncc(Cl)c(Cl)c1Cl)Nc1ccccc1OC(F)F	–	–	–	–	25.4	–
OCCN1CCN(c2ncnc3c2c(-c2ccccc2)cn3-c2ccc(F)cc2)CC1	–	–	–	–	25.1	–
CCN1/C(=C/C=C/c2oc3ccc4ccccc4c3[n+]2CC)Oc2ccc3ccccc3c21	·	·	91	·	42	·
N#Cc1ccc(C(=O)Nc2cc(S(=O)(=O)Nc3ccc(Cl)cc3)ccc2N2CCCCC2)cc1	–	–	–	–	–	–
O=C1/C(=C\c2cc(Br)cc(Br)c2O)SC(=S)N1Cc1ccccc1	–	–	–	–	–	–
O=C(CSc1n[nH]c(Cc2ccccc2)n1)Nc1ccccc1Br	–	–	–	–	–	–
COc1ccc(NS(=O)(=O)c2cccc(C(=O)NCC3(N4CCCCC4)CCCCC3)c2)cc1	–	–	–	–	32	–
CC(NC(=O)COC(=O)C12CC3CC(CC(Br)(C3)C1)C2)c1ccccc1 (stereo not drawn)	–	–	–	–	–	40.5
O=c1c(Cc2c(F)cccc2Cl)c(O)ccn1CCCn1ccnc1	–	–	–	–	–	–
Cc1ccc(-c2nn3c(C)nnc3c3ccccc23)cc1S(=O)(=O)NC(C)c1ccccc1 (stereo not drawn)	–	–	–	–	–	26
CC(N=C1CC(C)(C)CC(=O)/C1=C(/O)CCCN1C(=O)c2ccccc2C1=O)C(=O)O (stereo not drawn)	–	–	–	–	–	–
COc1ccc(NC(=O)Nc2cccc3c2O[C@@H](CN(C)CC2CCCCC2)[C@@H](C)CN([C@H](C)CO)C3=O)cc1	–	–	–	–	–	–
Cc1noc(C)c1CC(=O)Nc1ccc2c(c1)OCO2	–	–	–	–	–	–
CC1(OC(=O)c2cccs2)C(=O)C=C2C=C(c3ccsc3)OC=C2C1=O (stereo not drawn)	·	·	·	·	55.6	·
O=c1c(O[C@H]2O[C@@H](CO)[C@H](O)[C@@H](O)[C@@H]2O)c(-c2ccc(O)cc2)oc2cc(O)cc(O)c12	–	–	–	–	–	–
Cc1ccccc1NS(=O)(=O)c1ccc(C(=O)N2CCCCCC2)cc1	–	–	–	–	24.9	–
SMILES	PAFAH1B3 inh	DAGLB inhibitor	ATG4B inhibitor	PAFAH2 FP inh	pPAFAH FP inh	PAFAH1B2 inh
CCOc1cc(/C=C(/NC(C)=O)C(=O)O)cc(Cl)c1OCc1ccc(Br)cc1	–	–	–	–	31.1	–
COc1ccc(/C=C2/SC(=S)N(CCCC(=O)Nc3ccccc3C(=O)O)C2=O)cc1	–	–	–	–	–	–
CC(C)CC(C(=O)O)N1C(=O)C2C3CC(C2C1=O)C1C(c2ccccc2)c2sc(=O)[nH]c2SC31 (stereo not drawn)	–	–	–	–	–	40.4
C=CCN(c1ccccc1)S(=O)(=O)c1cccc(C(=O)Nc2nnc(SCC)s2)c1	–	–	–	–	34	–
NS(=O)(=O)c1cccc(NC(=O)CNC(=O)CC23CC4CC(CC(C4)C2)C3)c1	–	–	–	–	–	–
Cc1ccc2sc(NNC(=O)c3cc(=O)c4ccccc4o3)nc2c1C	–	–	–	–	–	–
CC(C)(C)OC(=O)n1cc(/C=N/NC(=O)c2ccco2)c2ccccc21	–	–	–	–	–	–
Cc1cc(C(=O)OCC(=O)N2CC(=O)Nc3ccccc32)c(C)n1-c1ccccc1	–	–	–	–	–	–
Cc1ccc(CS(=O)Cc2ccc(C(=O)N3CCN(c4cccc(C)c4C)CC3)o2)cc1 (stereo not drawn)	·	–	·	·	·	·
COc1ccc(NC(=O)C2CCC2)cc1S(=O)(=O)Nc1cc(C)ccc1Br	–	–	–	–	29	–
O=C(/C=C/NNC(=O)c1ccccc1)c1ccccc1	–	–	–	–	–	–
CC1CCN(S(=O)(=O)c2cccc(C(=O)Nc3nncs3)c2)CC1	–	–	–	–	–	25.8
COc1cccc(N2CCN(C(=O)CN3C(=O)NC(C)(c4ccc5ccccc5c4)C3=O)CC2)c1 (stereo not drawn)	–	–	–	–	–	–
O=C(NCCc1ccc(F)cc1)c1ccc(NS(=O)(=O)c2ccc3[nH]c(=O)[nH]c3c2)cc1	–	–	–	–	–	–
O=C(OCC(=O)N1CCN(c2ccc(F)cc2)CC1)c1cnc2ccccc2n1	–	–	–	–	–	–
O=C(Cn1ncc(Cl)c(Cl)c1=O)NCC1CCCCC1	–	–	–	–	–	–
O=C(NC(Cc1ccccc1)C(=O)O)C1CCN(S(=O)(=O)c2cccc(C(F)(F)F)c2)CC1 (stereo not drawn)	–	–	–	–	27.3	–
Cc1ccc2c(Cl)c(C)c(N3CCOCC3)nc2n1	–	–	–	–	·	–
COc1cc(C(=O)NNC2=CC(=O)CC(C)(C)C2)cc(OC)c1OC	–	–	–	–	–	–
O=C(Nc1ccc(S(=O)(=O)NC2=NCCCCC2)cc1)c1ccc(Cl)c([N+](=O)[O-])c1	–	–	–	–	–	–
CC1CCN(S(=O)(=O)c2cccc(C(=O)N(Cc3ccccc3)c3ccccn3)c2)CC1	–	–	–	–	–	24.6
COc1ccc(C(=O)n2cc(C(=O)c3cc(C)ccc3O)cn2)cc1	–	–	–	–	–	–
CCC(CC)NC(=O)COC(=O)c1ccc(OCc2ccc(C(C)=O)cc2OC)c(OC)c1	–	–	–	76.8	26.6	–
Cc1ccc(C2Nc3ccc4ccccc4c3C3=C2C(=O)CC(C)(C)C3)o1 (stereo not drawn)	–	–	–	–	–	–
C#CCOCCOCCOCCNc1nc(N2CCOCC2)nc(N2CCN(C(=O)[C@H](CCC(=O)O)n3cc(C(N)[C@H](C)CC)nn3)CC2)n1 (stereo partly drawn)	–	–	–	–	–	–
Cc1noc(/C=C/N(C)C)c1S(=O)(=O)N1CCCC(C(=O)NCCC2=CCCCC2)C1 (stereo not drawn)	–	–	–	–	25	–
